Reference: the supplement of paper PMC7156485
± gives the standard deviation of the averaged measurements.

Experiments:
Conditions in all cases: concentration: 10 µM; 24 h
HCC1569 [1] = assay: cell number relative to DMSO (% of DMSO); higher = more cells (less growth inhibition / toxicity)
Method in brief: (§1)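 H1.0 nuclear intensity or cell number is stated as percent of the plate control, based on the median of replicates, and HCC1569 values were smoothed for positional effects. These came from HCC1569 and TDF cells treated with compounds at 10 µM for 24 h at 37 °C in triplicate, then fixed in 3.7% formaldehyde and stained with a rabbit anti-H1.0 antibody, an AlexaFluor 647 secondary and DAPI.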

TDF [2] = assay: as above
Method in brief: as §1

TDF [3] = assay: H1.0 immunofluorescence intensity relative to DMSO (% of DMSO); higher = stronger H1.0 induction, active = 120 or more
Method in brief: as §1

HCC1569 [4] = assay: H1.0 immunofluorescence intensity relative to DMSO (% of DMSO); higher = stronger H1.0 induction, active = 140 or more
Method in brief: as §1
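Throughout, for H1.0 immunofluorescence intensity relative to DMSO: TDF is a line of transformed human dermal fibroblasts of mesenchymal origin.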
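Throughout, for cell number relative to DMSO: TDF denotes transformed human dermal fibroblasts of mesenchymal origin.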

Structure (SMILES) | cell number (HCC1569 [1]) | cell number (TDF [2]) | H1.0 immunofluorescence intensity (TDF [3]) | H1.0 immunofluorescence intensity (HCC1569 [4])
Cn1cnc2c(F)c(Nc3ccc(Br)cc3Cl)c(C(=O)NOCCO)cc21 | 105 | 91.8 | 93.3 (inactive) | 98.8 (inactive)
COc1ccc(COc2ccc(Cc3cnc(N)nc3N)cc2OC)cc1 [cFMS Receptor Tyrosine Kinase Inhibitor] | 100 | 93.7 | 98.1 (inactive) | 130 (inactive)
CC(C)Cn1c(=O)n(C)c(=O)c2[nH]cnc21 [3-Isobutyl-1-methylxanthine] | 114 | 118 | 90.5 (inactive) | 88.2 (inactive)
CCOC(=O)Nc1ccc(NCc2ccc(F)cc2)nc1N.O=C(O)C=CC(=O)O [Flupirtine maleate] | 97.3 | 99.2 | 89.1 (inactive) | 105 (inactive)
COc1ccc2c(c1)c(CC(=O)OCC(=O)O)c(C)n2C(=O)c1ccc(Cl)cc1 [Acemetacin] | 96.5 | 94.4 | 95.4 (inactive) | 104 (inactive)
COC1(C2=NCCN2)COc2ccccc2O1.Cl (centres undefined) | 104 | 108 | 89.4 (inactive) | 102 (inactive)
COc1ccc(C2OCC3C(c4ccc(OC)c(OC)c4)OCC23)cc1OC (centres undefined) [Eudesmine] | 102 | 104 | 97.6 (inactive) | 107 (inactive)
CC(C[N+](C)(C)C)OC(N)=O (stereo not drawn) [Carbamyl-beta-methylcholine] | 105 | 99.5 | 89.1 (inactive) | 108 (inactive)
CCC(CCC(C)C1CCC2C3CC=C4CC(O)CCC4(C)C3CCC12C)C(C)C (centres undefined) | 99.8 | 92.5 | 105 (inactive) | 90.6 (inactive)
COc1ccc2c(c1)c(CC(=O)O)c(C)n2Cc1ccc(F)cc1 [1-(4-Fluorobenzyl)-5-methoxy-2-methylindole-3-acetic acid] | 101 | 95.2 | 95.4 (inactive) | 85.5 (inactive)
CCn1nc(C(=O)O)c(=O)c2cc3c(cc21)OCO3 [Cinoxacin] | 97.6 | 105 | 95.7 (inactive) | 97.5 (inactive)
CNCC(O)C(O)C(O)C(O)CO (centres undefined) [Meglumine] | 103 | 120 | 99.3 (inactive) | 92.4 (inactive)
CC1CCCC(C)N1NC(=O)c1ccc(Cl)c(S(N)(=O)=O)c1 (centres undefined) [Clopamide] | 100 | 104 | 94.9 (inactive) | 104 (inactive)
CN(C)c1cc2c(Nc3ccc4c(cnn4Cc4ccccc4)c3)ncnc2cn1 | 82.9 | 90.4 | 113 (inactive) | 118 (inactive)
Cn1c(=O)c2c(nc(C=Cc3cccc(Cl)c3)n2C)n(C)c1=O [8-(3-Chlorostyryl)caffeine] | 106 | 94.1 | 100 (inactive) | 99.1 (inactive)
C=C1CCC2C(C)(CO)C(O)CCC2(C)C1CC=C1C(=O)OCC1O (centres undefined) [Andrographolide] | 83.1 | 68.6 | 109 (inactive) | 113 (inactive)
Nc1nnc(-c2cccc(Cl)c2Cl)c(N)n1 [Lamotrigine] | 99.6 ± 2.1 | 105 ± 2 | 87.7 (inactive) | 101 (inactive)
COC(=O)c1cnn(-c2ccc(F)cc2F)c1/C=N/NC(=S)NC(C)(C)C | 95.9 | 101 | 99 (inactive) | 102 (inactive)
Cl.Clc1cccc(Cl)c1NC1=NCCN1 [Clonidine hydrochloride] | 99.2 | 103 | 94.1 (inactive) | 90 (inactive)
Cc1c(C)c2c(c(C)c1O)CCC(C)(C(=O)O)O2 (centres undefined) [Trolox] | 101 | 101 | 94.4 (inactive) | 91.3 (inactive)
COc1ccc(C(=O)Nc2c(Cl)cncc2Cl)cc1OC1CCCC1 | 102 | 93.3 | 91 (inactive) | 106 (inactive)
O=C(c1ccc(Cl)c(S(=O)(=O)NCC2CCCO2)c1)N1CCN(c2ncccn2)CC1 (centres undefined) [Adenosine Kinase Inhibitor] | 86.3 | 103 | 89.5 (inactive) | 116 (inactive)
C=C1CCC(O)CC1=CC=C1CCCC2(C)C1CCC2C(C)CCCC(C)(C)O (centres undefined) [Calcifediol] | 97.4 | 104 | 99.9 (inactive) | 120 (inactive)
O=[N+]([O-])c1ccc(CSc2ncnc3c2ncn3C2OC(CO)C(O)C2O)cc1 (stereo not drawn) [S-(4-Nitrobenzyl)-6-thioinosine] | 99 | 111 | 92.2 (inactive) | 80.6 (inactive)
CC(N)(COP(=O)(O)O)C(=O)O (centres undefined) [2-methyl-O-phosphonoserine] | 97.7 | 102 | 96 (inactive) | 102 (inactive)
COc1ccc(C(=O)/C(Cc2cc(OC)c(OC)c(OC)c2)=C(\C(=O)[O-])c2ccc3c(c2)OCO3)cc1.[Na+] | 97.7 | 98.7 | 88.2 (inactive) | 103 (inactive)

Structure (SMILES) | cell number (HCC1569 [1]) | cell number (TDF [2]) | H1.0 immunofluorescence intensity (TDF [3]) | H1.0 immunofluorescence intensity (HCC1569 [4])
CCCCN1CCCC[C@H]1C(=O)Nc1c(C)cccc1C.Cl | 104 | 107 | 96.8 (inactive) | 108 (inactive)
COc1cc(C2c3cc4c(cc3C(OC3OC5COC(C)OC5C(O)C3O)C3COC(=O)C23)OCO4)cc(OC)c1O (centres undefined) [Etoposide] | 74.1 ± 1.6 | 42.1 ± 4.8 | 125 (active) | 95.1 (inactive)
CCC(C)C(O)C(C)C(=O)C(C)C=C(C)CC(C)C1OC(=O)C1CC (centres undefined) [Ebelactone B] | 102 | 104 | 99.9 (inactive) | 89.2 (inactive)
CNC(=O)C1OC(n2cnc3c(NCc4ccc(N)cc4)ncnc32)C(O)C1O (centres undefined) | 99.9 | 98.3 | 93.8 (inactive) | 90.6 (inactive)
C=CCc1ccccc1OCC(O)CNC(C)C.Cl (centres undefined) [Alprenolol.HCl] | 102 | 105 | 90.6 (inactive) | 102 (inactive)
C#CCNCc1cc2cc(OCc3ccccc3)ccc2[nH]1 [N-((5-(benzyloxy)-1H-indol-2-yl)methyl)prop-2-yn-1-amine] | 82.8 | 91 | 96 (inactive) | 136 (inactive)
O=C(CCl)c1c[nH]c2ccccc12 [2-chloro-1-(1H-indol-3-yl)ethanone] | 63.6 | 55 | 125 (active) | 150 (active)
O=C(O)C1=CC(=NNc2ccc(S(=O)(=O)Nc3ccccn3)cc2)C=CC1=O [Sulfasalazine] | 106 | 102 | 93 (inactive) | 88.7 (inactive)
N#Cc1ccc(N2N=C3c4ccc(C(=O)O)cc4CCC3C2C2CCCC2)cc1Cl (centres undefined) | 101 | 110 | 85.4 (inactive) | 101 (inactive)
Oc1cc2c(cc1O)CN(C(=S)NCCc1ccc(Cl)cc1)CCC2 [Capsazepine] | 106 | 112 | 91.8 (inactive) | 86.2 (inactive)
Cl.Cl.NCCNc1ncc(C(N)=O)c(Nc2cccc(C(F)(F)F)c2)n1.O.O [Syk Inhibitor II] | 82.1 | 84.7 | 88.2 (inactive) | 148 (active)
CC1=CC(=O)C2=C(C)CCC3C(C)C(=O)OC3C12 (centres undefined) [Leucomisine] | 99.3 | 111 | 96.5 (inactive) | 95.6 (inactive)
N[C@@H](Cc1ccc(O)c(O)c1)C(=O)O [L-3,4-Dihydroxyphenylalanine] | 100 | 105 | 89.7 (inactive) | 90 (inactive)
NC(=O)C1=CN(C2OC(COP(=O)([O-])OP(=O)([O-])OCC3OC(n4cnc5c(N)ncnc54)C(OP(=O)([O-])[O-])C3O)C(O)C2O)C=CC1.[Na+].[Na+].[Na+].[Na+] (centres undefined) [NADPH tetrasodium] | 103 | 102 | 96.9 (inactive) | 99.1 (inactive)
CN(C)CCC(c1ccc(Cl)cc1)c1ccccn1.O=C(O)C=CC(=O)O (racemic) | 96.1 | 107 | 103 (inactive) | 94.5 (inactive)
CCN(CC)CCNC(=O)c1ccc(N)cc1.Cl [Procainamide hydrochloride] | 98.7 | 110 | 88.6 (inactive) | 99.1 (inactive)
CCC1Cc2cc(O)ccc2C2=C1c1ccc(O)cc1CC2CC [(R,R)-cis-Diethyl tetrahydro-2,8-chrysenediol] | 87.5 | 110 | 87.9 (inactive) | 107 (inactive)
COc1ccc(Nc2nc(N)nc(CN3CCCCC3)n2)cc1 | 102 | 90.5 | 96.9 (inactive) | 94.5 (inactive)
CC(C)(C#N)c1ccc(N2C(=O)OCc3cnc4ccc(-c5cnc6ccccc6c5)cc4c32)cc1 | 59.8 | 44.1 | 101 (inactive) | 206 (active)
CCCCCC=CCC=CCC(O)C=CC=CCCCC(=O)O (centres undefined) | 102 | 90.4 | 96.8 (inactive) | 101 (inactive)
CCCCCCCC/C=C\CCCCCCCC(=O)NCc1ccc(O)c(OC)c1 [(9Z)-N-(4-hydroxy-3-methoxybenzyl)-9-octadecenamide] | 40.4 | 91.5 | 95.2 (inactive) | 171 (active)
NC(N)=Nc1nc(CSCCC(N)=NS(N)(=O)=O)cs1 [Famotidine] | 102 | 102 | 94.4 (inactive) | 89.7 (inactive)
CNCCNS(=O)(=O)c1cccc2cnccc12.Cl.Cl [H-8 dihydrochloride] | 105 | 101 | 91.8 (inactive) | 77.5 (inactive)
CC(=O)Nc1nnc(S(N)(=O)=O)s1 [Acetazolamide] | 104 | 106 | 86.9 (inactive) | 83.3 (inactive)
Cc1ccc(C(=O)Nc2ccc(S(=O)(=O)[O-])c3cc(S(=O)(=O)[O-])cc(S(=O)(=O)[O-])c23)cc1NC(=O)c1cccc(NC(=O)Nc2cccc(C(=O)Nc3cc(C(=O)Nc4ccc(S(=O)(=O)[O-])c5cc(S(=O)(=O)[O-])cc(S(=O)(=O)[O-])c45)ccc3C)c2)c1.[Na+].[Na+].[Na+].[Na+].[Na+].[Na+] [Suramin hexasodium] | 101 | 101 | 98.5 (inactive) | 102 (inactive)
